According to PubChem BioAssay (EPA / NIEHS):
Values joined by “and” are separate entries in the source; they are usually repeats but may differ in a detail not shown here. Equal entries are not always repeated. Where a structure was tested more than once in an assay, its records may differ in their call. Active and inactive are the calls of the source. The calls were made as follows: active = hit-call score of the fitted dose curve at least 0.9, where 1 is the maximum; inactive = score below 0.9.

Legend:
[1] = target: Bile acid receptor (Homo sapiens) (UniProt Q96RI1); experiment: ATG_IR1_CIS: Attagene CIS-FACTORIAL HepG2 Assay for human Nuclear Receptor Subfamily 1 Group H Member 4 (NR1H4), IR1 submotif (AID 2282946); conditions: IR1 reporter transcription, actives raise or lower the signal
Procedure, shortened: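 Fluorescence of capillary-separated, HpaI-digested RT-PCR reporter products gave IR1-element mRNA induction in HepG2 cells 24 h after dosing. Endogenous transcription factors drove the cis-regulated reporters; activity was fitted bidirectionally against DMSO.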

[2] = ATG_GRE_CIS: Attagene CIS-FACTORIAL HepG2 Assay for human Glucocorticoid Response Elements (GRE) (AID 2282947); conditions: HepG2 GRE cis-reporter, Attagene multiplex mRNA; actives raise or lower the signal
Procedure, shortened: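 Fluorescence intensity of reporter-specific cDNA fragments, separated by capillary electrophoresis, provides the signal. Constructs carry cis-regulating promoters in transiently transfected HepG2 liver cells; 24 h incubation; fitting is bidirectional against DMSO.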

[3] = ATG_ISRE_CIS: Attagene CIS-FACTORIAL HepG2 Assay for human Interferon Regulatory Factor 1 (IRF1) binding to an Interferon-Stimulated Response Element (ISRE) (AID 2282948); conditions: HepG2 ISRE cis-reporter (Attagene), mRNA transcription readout; actives raise or lower the signal
Procedure, shortened: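 Endogenous transcription factor activity read as reporter transcript abundance via RT-PCR and capillary electrophoresis. HepG2 cells transiently transfected, 24 h chemical exposure. Gain or loss fitted against DMSO baseline.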

[4] = ATG_M_32_CIS: Attagene CIS-FACTORIAL HepG2 Assay for M32 Transcription Factor (Internal Marker) (AID 2282949); conditions: HepG2 Attagene cis-factorial M32 reporter, mRNA; actives raise or lower the signal;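 also: background control marker of the multiplexed CIS panel rather than a real target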
Procedure, shortened: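 HepG2 human liver cells transiently transfected with cis-promoter-driven multiple reporter transcription units, dosed 24 h. Reporter mRNA quantified by RT-PCR, FAM-labelled primer extension, HpaI digest and capillary electrophoresis; bidirectional fit versus DMSO baseline.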

[5] = ATG_M_06_CIS: Attagene CIS-FACTORIAL HepG2 Assay for M06 Transcription Factor (Internal Marker) (AID 2282950); conditions: HepG2 Attagene CIS-FACTORIAL M06 internal marker reporter; actives raise or lower the signal
Procedure, shortened: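 HepG2 liver cells, 24 h exposure. Reporter transcripts from transfected cis-element constructs quantified by RT-PCR/capillary electrophoresis fluorescence. Bidirectional curve fit against DMSO.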

[6] = target: Hypoxia-inducible factor 1-alpha (Homo sapiens) (UniProt Q16665); experiment: ATG_HIF1a_CIS: Attagene CIS-FACTORIAL HepG2 Assay for human Hypoxia Inducible Factor 1 (HIF1A) (AID 2282951); conditions: HepG2 Attagene cis-factorial HIF1a reporter transcription; actives raise or lower the signal
Procedure, shortened: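 Endogenous-TF cis reporter readout, human HepG2 cells, 24 h incubation; mRNA detected via RT-PCR and capillary electrophoresis fluorescence; DMSO-normalised bidirectional fitting.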

[7] = target: Hepatocyte nuclear factor 6 (Homo sapiens) (UniProt Q9UBC0); experiment: ATG_HNF6_CIS: Attagene CIS-FACTORIAL HepG2 Assay for human Hepatocyte Nuclear Factor 6 (HNF6) (AID 2282952); conditions: HepG2 Attagene cis-factorial HNF6 reporter transcription; actives raise or lower the signal
Procedure, shortened: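 Using cis-element reporters in HepG2 liver cells, the assay tracks endogenous factor-driven transcription 24 h post-dosing. Signal comes from 6-FAM-labelled, HpaI-digested RT-PCR fragments, with gain or loss scored against DMSO.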

[8] = target: Heat shock factor protein 1 (Homo sapiens) (UniProt Q00613); experiment: ATG_HSE_CIS: Attagene CIS-FACTORIAL HepG2 Assay for human Heat Shock Transcription Factor 1 (HSE) (AID 2282953); conditions: HepG2 HSE cis-reporter, Attagene RNA transcription; actives raise or lower the signal
Procedure, shortened: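 Endogenous transcription factor activity captured via cis-promoter reporter units transfected into HepG2; treatment lasted 24 h. Fluorescence intensity of reporter fragments analysed with bidirectional curve fitting, DMSO baseline.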

[9] = ATG_MRE_CIS: Attagene CIS-FACTORIAL HepG2 Assay for human Metal Responsive Element (MRE) (AID 2282954); conditions: HepG2 MRE cis-reporter transcription, Attagene multiplex; actives raise or lower the signal
Procedure, shortened: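 Measured here is mRNA induction from an MRE cis-element reporter in HepG2 after 24 h, quantified by fluorescence of labelled RT-PCR products on capillary electrophoresis; gain- and loss-of-signal fits use DMSO as baseline.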

[10] = ATG_PBREM_CIS: Attagene CIS-FACTORIAL HepG2 Assay for human Phenobarbital-responsive Enhancer Module (PBREM) (AID 2282955); conditions: HepG2 PBREM cis-reporter, Attagene multiplexed transcription; actives raise or lower the signal
Procedure, shortened: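 Readout: reporter mRNA, fluorescent RT-PCR fragments separated by capillary electrophoresis. System: HepG2 transiently transfected with cis-regulated reporter units. Exposure: 24 h. Analysis: bidirectional, DMSO baseline.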

[11] = target: Paired box protein Pax-6 (Homo sapiens) (UniProt P26367); experiment: ATG_Pax6_CIS: Attagene CIS-FACTORIAL HepG2 Assay for human Paired Box 6 (PAX6) (AID 2282956); conditions: HepG2 CIS-FACTORIAL PAX6 reporter transcription, RNA readout; actives raise or lower the signal
Procedure, shortened: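 Read-out is reporter transcript level, measured by RT-PCR with fluorescent primer extension and capillary electrophoresis after 24 h dosing of transfected HepG2 cells. Activity in either direction fitted relative to DMSO control.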

[12] = ATG_PXRE_CIS: Attagene CIS-FACTORIAL HepG2 Assay for human Pregnane X Receptor Element (PXRE) (AID 2282957); conditions: HepG2 Attagene CIS-FACTORIAL PXRE reporter, mRNA; actives raise or lower the signal
Procedure, shortened: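 Using HepG2 transfected with multiple reporter transcription units, endogenous factor-driven transcription was scored as reporter mRNA after 24 h exposure.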

[13] = ATG_PPRE_CIS: Attagene CIS-FACTORIAL HepG2 Assay for human Peroxisome Proliferator-activated Response Element (PPRE) (AID 2282958); conditions: HepG2 PPRE cis-element reporter, Attagene transcription factor profiling; actives raise or lower the signal
Procedure, shortened: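 After human HepG2 hepatoma cells were transiently transfected with cis-promoter reporter constructs, they were exposed to test chemicals for 24 hours. Reporter RNA was then reverse-transcribed, PCR-amplified, FAM-labeled, HpaI-digested and quantified by capillary electrophoresis.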

[14] = ATG_RORE_CIS: Attagene CIS-FACTORIAL HepG2 Assay for human RAR-related Orphan Receptor Element (RORE) (AID 2282959); conditions: HepG2 Attagene cis-factorial RORE reporter, mRNA; actives raise or lower the signal
Procedure, shortened: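 Measured here: transcript induction of a cis-regulated reporter in HepG2 cells transiently transfected via FuGene 6. After 24 h, RNA was processed by RT-PCR and fluorescent capillary electrophoresis; DMSO defined baseline activity.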

[15] = ATG_Sox_CIS: Attagene CIS-FACTORIAL HepG2 Assay for human SRY-box transcription factor (SOX) (AID 2282960); conditions: HepG2 Attagene cis-factorial SOX reporter, mRNA; actives raise or lower the signal
Procedure, shortened: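 Using transiently transfected HepG2 cells, reporter transcription driven by cis elements was assessed 24 h after dosing. Signal was fluorescence of capillary-separated RT-PCR products, with DMSO defining baseline activity.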

[16] = target: Transcription factor Sp1 (Homo sapiens) (UniProt P08047); experiment: ATG_Sp1_CIS: Attagene CIS-FACTORIAL HepG2 Assay for human Specificity Protein 1 (Sp1) (AID 2282961); conditions: HepG2 Sp1 cis-reporter transcription, actives raise or lower the signal
Procedure, shortened: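 After transient transfection of HepG2 cells with cis-promoter reporter units and 24 h chemical treatment, reporter transcripts were quantified by RT-PCR and capillary electrophoresis fluorescence. Gain- and loss-of-signal fitted against DMSO.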

[17] = target: Signal transducer and activator of transcription 3 (Homo sapiens) (UniProt P40763); experiment: ATG_STAT3_CIS: Attagene CIS-FACTORIAL HepG2 Assay for human Signal Transducer and Activator of Transcription 3 (STAT3) (AID 2282963); conditions: HepG2, Attagene cis-factorial STAT3 reporter transcription; actives raise or lower the signal
Procedure, shortened: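 Fluorescence intensity of 6-FAM-labelled reporter fragments, separated by capillary electrophoresis after RT-PCR, gave the signal. Cells were HepG2 transfected with cis-element reporter units and treated 24 h; fitting was bidirectional relative to DMSO.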

[18] = ATG_TA_CIS: Attagene CIS-FACTORIAL HepG2 Assay for human TA Basal Promoter (AID 2282964); conditions: HepG2 Attagene CIS-factorial TA basal promoter reporter; actives raise or lower the signal
Procedure, shortened: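 Fluorescence from labelled RT-PCR reporter fragments, separated by capillary electrophoresis, gives the signal. Cells: HepG2 transiently carrying multiple reporter units, 24 h chemical dosing. Gain or loss relative to DMSO.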

[19] = ATG_TCF_b_cat_CIS: Attagene CIS-FACTORIAL HepG2 Assay for human T-Cell-Factor with beta-catenin (TCF/b-cat) (AID 2282965); conditions: HepG2 TCF/beta-catenin cis-reporter transcription, actives raise or lower the signal
Procedure, shortened: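 HepG2, transient MRTU transfection, cis-element-driven reporters (endogenous TFs). 24 h compound exposure. Readout: reporter mRNA by RT-PCR + 6-FAM primer extension, HpaI digest, capillary electrophoresis. Gain/loss fit vs DMSO baseline.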

[20] = ATG_SREBP_CIS: Attagene CIS-FACTORIAL HepG2 Assay for human Sterol Regulatory Element Binding (SREBP) (AID 2282962); conditions: HepG2 Attagene cis-factorial SREBP reporter, mRNA; actives raise or lower the signal
Procedure, shortened: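 Endogenous SREBP activity read as cis-element-driven reporter transcript in transiently transfected HepG2, 24 h post-dosing; quantified via RT-PCR plus capillary electrophoresis of fluorescent fragments. Gain or loss of signal fitted relative to DMSO baseline.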

Measured: AC50

Sequence of Hepatocyte nuclear factor 6 (Homo sapiens) (Q9UBC0 whole entry, looked up, the tested form may be a part): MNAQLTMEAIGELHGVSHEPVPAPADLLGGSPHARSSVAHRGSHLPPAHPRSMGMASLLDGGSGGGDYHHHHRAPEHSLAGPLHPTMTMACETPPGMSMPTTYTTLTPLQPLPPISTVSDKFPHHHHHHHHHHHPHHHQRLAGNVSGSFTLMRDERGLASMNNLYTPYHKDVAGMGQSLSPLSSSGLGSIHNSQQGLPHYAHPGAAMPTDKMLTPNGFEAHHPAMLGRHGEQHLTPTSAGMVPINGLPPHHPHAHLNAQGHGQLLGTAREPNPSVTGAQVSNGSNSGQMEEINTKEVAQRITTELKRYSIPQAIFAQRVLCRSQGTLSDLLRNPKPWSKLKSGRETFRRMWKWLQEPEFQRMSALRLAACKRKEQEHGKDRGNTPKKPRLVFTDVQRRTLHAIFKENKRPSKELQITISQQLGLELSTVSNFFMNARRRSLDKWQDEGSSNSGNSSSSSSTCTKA
Sequence of Heat shock factor protein 1 (Homo sapiens) (Q00613 whole entry, looked up, the tested form may be a part): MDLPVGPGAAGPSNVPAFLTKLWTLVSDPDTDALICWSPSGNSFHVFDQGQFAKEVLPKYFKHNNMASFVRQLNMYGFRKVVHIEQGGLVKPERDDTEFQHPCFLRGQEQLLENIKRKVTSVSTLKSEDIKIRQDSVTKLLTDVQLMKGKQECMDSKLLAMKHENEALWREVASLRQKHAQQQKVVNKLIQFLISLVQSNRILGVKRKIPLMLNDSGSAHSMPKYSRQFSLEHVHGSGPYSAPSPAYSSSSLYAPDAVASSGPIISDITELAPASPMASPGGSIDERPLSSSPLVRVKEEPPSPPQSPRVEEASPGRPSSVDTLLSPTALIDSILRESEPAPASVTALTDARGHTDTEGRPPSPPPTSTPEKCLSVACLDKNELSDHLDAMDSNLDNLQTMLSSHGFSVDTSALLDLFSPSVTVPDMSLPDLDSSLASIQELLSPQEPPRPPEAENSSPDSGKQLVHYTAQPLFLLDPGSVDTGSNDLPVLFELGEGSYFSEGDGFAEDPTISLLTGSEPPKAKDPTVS
Sequence of Signal transducer and activator of transcription 3 (Homo sapiens) (P40763 whole entry, looked up, the tested form may be a part): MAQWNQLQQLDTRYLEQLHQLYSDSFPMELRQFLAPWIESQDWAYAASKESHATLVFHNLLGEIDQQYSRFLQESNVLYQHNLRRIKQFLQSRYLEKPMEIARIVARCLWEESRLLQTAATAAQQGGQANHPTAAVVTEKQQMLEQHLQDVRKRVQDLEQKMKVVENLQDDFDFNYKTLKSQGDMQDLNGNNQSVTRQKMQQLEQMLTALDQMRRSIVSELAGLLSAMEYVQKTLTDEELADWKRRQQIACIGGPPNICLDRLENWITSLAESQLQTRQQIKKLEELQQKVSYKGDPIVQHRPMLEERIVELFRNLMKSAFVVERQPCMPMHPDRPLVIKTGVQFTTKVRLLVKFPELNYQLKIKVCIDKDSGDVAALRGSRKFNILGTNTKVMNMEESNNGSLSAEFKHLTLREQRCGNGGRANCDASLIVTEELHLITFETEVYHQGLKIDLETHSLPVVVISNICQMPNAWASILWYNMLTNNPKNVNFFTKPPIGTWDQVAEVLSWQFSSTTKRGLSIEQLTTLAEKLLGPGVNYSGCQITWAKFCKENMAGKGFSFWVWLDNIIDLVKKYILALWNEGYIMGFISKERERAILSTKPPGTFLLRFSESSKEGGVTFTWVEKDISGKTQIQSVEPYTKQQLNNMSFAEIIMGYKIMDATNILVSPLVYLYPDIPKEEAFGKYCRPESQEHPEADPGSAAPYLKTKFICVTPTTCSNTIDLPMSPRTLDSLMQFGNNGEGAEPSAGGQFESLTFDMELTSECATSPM
Sequence of Transcription factor Sp1 (Homo sapiens) (P08047 whole entry, looked up): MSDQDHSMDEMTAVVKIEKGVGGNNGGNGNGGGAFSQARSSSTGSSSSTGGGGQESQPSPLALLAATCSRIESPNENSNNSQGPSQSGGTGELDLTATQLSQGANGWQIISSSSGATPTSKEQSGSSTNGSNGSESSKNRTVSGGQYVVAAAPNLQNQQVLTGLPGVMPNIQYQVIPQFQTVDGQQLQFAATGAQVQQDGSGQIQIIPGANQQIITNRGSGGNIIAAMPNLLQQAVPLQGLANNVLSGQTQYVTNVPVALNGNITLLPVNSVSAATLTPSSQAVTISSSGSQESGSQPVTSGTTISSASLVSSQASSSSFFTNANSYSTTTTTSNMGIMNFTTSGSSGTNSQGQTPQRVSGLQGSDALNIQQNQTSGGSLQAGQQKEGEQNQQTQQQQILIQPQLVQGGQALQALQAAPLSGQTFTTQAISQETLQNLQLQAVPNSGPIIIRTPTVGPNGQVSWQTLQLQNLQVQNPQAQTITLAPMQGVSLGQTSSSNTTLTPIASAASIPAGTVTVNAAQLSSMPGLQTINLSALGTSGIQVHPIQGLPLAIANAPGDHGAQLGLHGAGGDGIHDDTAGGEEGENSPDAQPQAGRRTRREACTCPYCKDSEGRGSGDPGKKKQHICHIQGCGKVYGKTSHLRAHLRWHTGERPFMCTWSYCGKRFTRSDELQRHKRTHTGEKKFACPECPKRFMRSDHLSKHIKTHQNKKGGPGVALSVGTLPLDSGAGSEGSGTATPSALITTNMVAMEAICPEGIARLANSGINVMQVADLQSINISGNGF
Sequence of Paired box protein Pax-6 (Homo sapiens) (P26367 whole entry, looked up): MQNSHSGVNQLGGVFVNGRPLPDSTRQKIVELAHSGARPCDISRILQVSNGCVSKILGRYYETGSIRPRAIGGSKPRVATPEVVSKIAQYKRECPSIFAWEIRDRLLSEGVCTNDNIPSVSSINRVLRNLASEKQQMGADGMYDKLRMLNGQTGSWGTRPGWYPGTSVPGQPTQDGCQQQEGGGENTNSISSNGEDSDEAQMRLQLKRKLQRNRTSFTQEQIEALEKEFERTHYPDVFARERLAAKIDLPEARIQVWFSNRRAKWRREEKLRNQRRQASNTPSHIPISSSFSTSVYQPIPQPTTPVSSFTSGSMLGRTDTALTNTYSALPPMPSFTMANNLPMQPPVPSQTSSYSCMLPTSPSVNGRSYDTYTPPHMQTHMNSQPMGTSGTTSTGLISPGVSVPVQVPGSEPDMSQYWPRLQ
Sequence of Hypoxia-inducible factor 1-alpha (Homo sapiens) (Q16665 whole entry, looked up): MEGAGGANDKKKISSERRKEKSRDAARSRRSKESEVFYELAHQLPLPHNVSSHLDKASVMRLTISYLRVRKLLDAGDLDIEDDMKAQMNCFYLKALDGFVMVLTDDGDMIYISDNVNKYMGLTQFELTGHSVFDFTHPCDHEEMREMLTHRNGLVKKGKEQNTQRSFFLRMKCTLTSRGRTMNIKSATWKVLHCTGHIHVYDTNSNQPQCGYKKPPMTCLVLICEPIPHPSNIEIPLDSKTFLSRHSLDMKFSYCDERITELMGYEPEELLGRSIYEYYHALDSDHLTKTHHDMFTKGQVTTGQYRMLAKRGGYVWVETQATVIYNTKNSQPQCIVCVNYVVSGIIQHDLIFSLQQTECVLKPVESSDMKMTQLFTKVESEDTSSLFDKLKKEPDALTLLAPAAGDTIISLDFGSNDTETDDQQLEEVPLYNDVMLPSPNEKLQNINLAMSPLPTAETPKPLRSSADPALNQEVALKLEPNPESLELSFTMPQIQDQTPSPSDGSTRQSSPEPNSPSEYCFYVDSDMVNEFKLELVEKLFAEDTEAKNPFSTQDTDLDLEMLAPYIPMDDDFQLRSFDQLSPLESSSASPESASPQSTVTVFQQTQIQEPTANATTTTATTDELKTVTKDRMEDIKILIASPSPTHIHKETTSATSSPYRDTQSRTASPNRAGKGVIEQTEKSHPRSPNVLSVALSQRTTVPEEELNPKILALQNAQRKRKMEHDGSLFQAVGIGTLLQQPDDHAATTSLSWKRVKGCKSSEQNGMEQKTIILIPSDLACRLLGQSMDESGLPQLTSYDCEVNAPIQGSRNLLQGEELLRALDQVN
Sequence of Bile acid receptor (Homo sapiens) (Q96RI1 whole entry, looked up): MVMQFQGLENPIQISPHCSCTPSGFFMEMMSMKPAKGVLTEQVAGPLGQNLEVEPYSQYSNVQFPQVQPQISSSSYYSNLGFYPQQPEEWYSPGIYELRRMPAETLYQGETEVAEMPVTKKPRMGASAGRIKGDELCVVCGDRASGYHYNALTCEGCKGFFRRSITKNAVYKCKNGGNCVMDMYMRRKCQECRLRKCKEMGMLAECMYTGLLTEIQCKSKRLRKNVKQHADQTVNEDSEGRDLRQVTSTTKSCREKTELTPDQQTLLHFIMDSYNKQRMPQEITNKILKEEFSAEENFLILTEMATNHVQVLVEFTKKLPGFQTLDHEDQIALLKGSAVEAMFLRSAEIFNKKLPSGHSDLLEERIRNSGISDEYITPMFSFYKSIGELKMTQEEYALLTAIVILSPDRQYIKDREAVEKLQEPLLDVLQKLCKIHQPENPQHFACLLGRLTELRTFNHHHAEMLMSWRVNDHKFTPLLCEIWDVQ

ClC(Cl)=C(c1ccc(Cl)cc1)c1ccc(Cl)cc1
active: [1] 21.5 µM and 27.7 µM and 184 µM | [3] 100 µM | [6] 169 µM | [8] 174 µM | [9] 156 µM | [11] 100 µM | [12] 4.93 µM [middle of 4 runs] | [13] 31.7 µM and 78.5 µM and 27.1 µM | [15] 66.7 µM | [16] 95.5 µM [middle of 4 runs]
inactive: [1] | [2] | [3] | [4] | [5] | [6] | [7] | [8] | [9] | [10] | [11] | [13] | [14] | [15] | [17] | [18] | [19]

CCC(C)c1cc([N+](=O)[O-])cc([N+](=O)[O-])c1O (configuration not stated)
active: [3] 8.83 µM | [9] 13.5 µM | [11] 56.2 µM | [13] 16.5 µM | [14] 26.4 µM | [15] 10.8 µM | [16] 20.9 µM | [20] 27.6 µM
inactive: all other assays above
